# Measurements as given in PubChem BioAssay AID686979 (National Center for Advancing Translational Sciences (NCATS), 2013).
# In all, about 420,000 compounds went through this assay and about 50,000 (12%) were called active. Inconclusive results (about 26%) are left out. The entries come from a sample that favours actives as a whole. Unmarked numbers belong to inactive results. Calls come from the whole dose curve; as a rule, active = well fitted inhibition curve with a large enough effect; inconclusive = small, poorly fitted or top-dose-only effect; inactive = flat fitted curve, though single readings scatter.
# Assay: qHTS for Inhibitors of human tyrosyl-DNA phosphodiesterase 1 (TDP1): qHTS in cells in presence of CPT; note: nearly all actives have a fitted effect of over 55% in size
# Conditions: chicken DT40 Tdp1-/-;hTDP1 cells + 20 nM CPT, ATP luminescence, 48 h; series mostly up to 46.2 µM; activity change, negative = growth inhibition: at the top concentration
# Procedure, shortened: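 Chicken DT40 Tdp1-/- cells stably complemented with human TDP1 were seeded at 400 cells/well in medium containing 20 nM camptothecin, exposed to pin-transferred compounds, and grown at 37 °C for at least 48 hr. Viability was read as ATP luminescence.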
# % is set by controls: 0 for no effect and ±100 for the full control effect; potency is the fitted concentration of half-maximal effect.
SMILES,"activity change, negative = growth inhibition [%]",Potency
CCOC(=O)c1ccccc1CN1C(=O)c2ccccc2S1(=O)=O,0.131,
CC(NC(=O)c1cc(=O)[nH]c2ccccc12)c1ccc(F)cc1F (stereo not given),7.75,
COCCNc1ncnc2c1ncn2[C@H]1CN(Cc2ccc(OC)cc2)C[C@@H](CO)O1,0.682,
CCOC(=O)c1cc2c(=O)n3ccccc3nc2n(CC2CCCO2)c1=NC(=O)c1ccc(C(C)(C)C)cc1 (stereo not given),-1.11,
COc1cc(C(=O)Nc2ccc(OCc3cc(=O)n4ccc(C)cc4n3)cc2)cc(OC)c1OC,-7.29,
CC(C)(C)NC(=O)NC(=O)COC(=O)Cc1ccc(Cl)cc1Cl,0.66,
CCC(=O)N1CCc2cc(Br)c(S(=O)(=O)NCCN3CCCCC3CC)cc21 (stereo not given),,inactive
Cc1ccc(-c2cc(=O)c3ccc(Cl)cc3[nH]2)cc1,-0.276,
O=C(COc1ccc(S(=O)(=O)N2CCOCC2)cc1Cl)N1CCOCC1,1.63,
COCCn1c(SCC(=O)Nc2ccc(F)cc2F)nc2c(c1=O)SCC2,-8.27,
COc1ccc(-c2ccc(=O)n(CC(=O)Nc3ccc(Br)cc3F)n2)cc1,-8.26,
NS(=O)(=O)c1ccc(NC(=S)NNC(=O)c2cccs2)cc1,-1.2,
Cc1c(S(=O)(=O)N2CC(C)CC(C)C2)c(=O)n(C)c(=O)n1C (stereo not given),21.5,
CSCCC(NC(=O)COc1ccccc1)C(=O)OCc1ccc(Cl)cc1 (stereo not given),-6.97,
C/C(=N/NC(=S)Nc1ccccc1)c1ccc2c(c1)OCO2,,0.82 µM (active)
COc1ccc(NC(=O)N(C)C[C@H]2Oc3ncc(C#C[C@@H](C)O)cc3C(=O)N([C@H](C)CO)C[C@H]2C)cc1,1.89,
CNC(=O)NC(=O)C(OC(=O)c1cccc(S(=O)(=O)N2CCCCC2)c1)c1ccccc1 (stereo not given),-8.68,
Nc1ncnc2c1ncn2C1CC(O)C(CO)O1 (stereo not given),,1.16 µM (active)
COc1ccc(NS(=O)(=O)c2cccc3nsnc23)cc1Cl,12.3,
O=C(NCc1ccccc1)C1CCN(S(=O)(=O)c2ccc3[nH]c(=O)ccc3c2)CC1,-5.45,
O=C(CNC(=O)c1cc(S(=O)(=O)N2CCOCC2)ccc1N1CCCC1)Nc1ccc(F)c(F)c1,-27.5,
CC(C)CC1(C(=O)NCc2ccccn2)C=CCN1C(=O)c1ccccc1 (stereo not given),3.78,

SMILES,"activity change, negative = growth inhibition [%]",Potency
CC(C)=CCc1c(O)c(CC=C(C)C)c2occ(-c3ccc(O)cc3)c(=O)c2c1O,,18.4 µM (active)
COc1ccc2cc(C(=O)NCC3CCCO3)[nH]c2c1 (stereo not given),-0.892,
C=CCOC(=O)C1=C(C)NC(SCC(=O)OCC)=C(C#N)C1c1ccc(C)cc1 (stereo not given),-22.3,
CC(=O)Nc1cc(C(=O)NCc2ccc(F)cc2Cl)ccc1Sc1ccc(Cl)cc1,,20.6 µM (active)
COC(CNC(=O)c1ccc2c(c1)ncn2-c1cc(C)cc(C)c1)OC,14,
O=C(Cc1ccc(Cl)cc1)c1ccccc1,3.05,
COc1cc(C(=S)NC2CCCCC2)ccc1O,-6.73,
CCn1c(SCC(=O)NC2CC2)nnc1-c1ccccc1OC,6.21,
O=c1c2ccccc2nc2n1C(CSc1ccc(F)cc1)CN2 (stereo not given),3.24,
Cc1nn(-c2ccccc2)c2sc(C(=O)N(Cc3ccco3)C(C)C(=O)NC(C)(C)C)cc12 (stereo not given),,13 µM (active)
Cc1cc(C(=O)OCC(=O)N2C(C)CCCC2C)c2ccccc2n1 (stereo not given),2.32,
O=C(NN=Cc1ccccc1)c1ccccc1,-5.88,
Cc1nn(-c2ccccc2)c(C)c1/C=N/NC(=O)CSc1nc2ccccc2c(=O)n1-c1ccccc1,,16.4 µM (active)
Cc1cccc(-n2c(C)cc(/C=N\NC(=O)c3cccs3)c2C)c1,,18.4 µM (active)
NC(=O)C[n+]1cccc(C(N)=O)c1,-1.13,
Cc1cc(C)nc(/N=C2\NC(=O)CC(C(=O)O)N2c2ccc(Cl)cc2Cl)n1 (stereo not given),-8.38,
CN1OC[C@@H]2CN(C(=O)C(C)(C)C)[C@H](c3ccc(-n4ccnc4)cc3)C[C@@H]21,-11.7,
CC(=O)c1ccc(NC(=O)C2CCN(S(=O)(=O)c3c(C)noc3/C=C/c3ccc(C)cc3)CC2)cc1,-24.3,
O=C(Cc1ccc([N+](=O)[O-])cc1)NCCc1ccc2c(c1)OCO2,-24.6,
COc1ccc(NC(=S)N2CCC(NC(=O)c3cccc(F)c3)CC2)cc1,-22.8,
CCOC(=O)[C@H]1[C@H]2COc3ccc(Br)cc3[C@@H]2N2C(=O)CN(C)C(=O)[C@@]12C,-17.3,
COc1cc(NS(=O)(=O)c2ccccc2)ccc1-n1nc(C)cc1C,-9.7,

SMILES,"activity change, negative = growth inhibition [%]",Potency
COc1ccc(N(C(=O)c2snc(C(N)=O)c2N)C(C(=O)NC2CCCC2)c2ccco2)cc1OC (stereo not given),5.11,
Cc1ccc(C(=O)COC(=O)c2cccc(N3C(=O)c4c(C)nc5ccccc5c4C3=O)c2)cc1C,1.34,
O=C(Nc1cccc2ccccc12)c1onc2c1CCCC2,,10.3 µM (active)
O=C(NCCc1ccccc1)C(=O)NCC1OCCN1S(=O)(=O)c1cccs1 (stereo not given),0.778,
COc1cc(NC(=O)CSC(=S)N2CCCC2)c(OC)cc1Cl,,29.1 µM (active)
Cc1cccc(-n2ncc3c(=O)[nH]c(SCC(=O)Nc4cc(C)on4)nc32)c1,-28.7,
c1ccc(-c2cn3cccnc3n2)cc1,-0.0131,
COc1ccccc1N1CCN(CCCNC(=O)c2cnn(-c3ccccc3Cl)c2C2CCN(C(=O)OC(C)(C)C)CC2)CC1,,8.2 µM (active)
Cc1nn(-c2ccccc2)c2c1C(c1cccc([N+](=O)[O-])c1)N(c1ccccc1)C(=O)N2 (stereo not given),-27,
CCCCN(CC)C(=S)Nc1ccc2nc3n(c(=O)c2c1)CCCCC3,-21.8,
O=Cc1c(NCCCN2CCCC2=O)c2ccccc2[nH]c1=O,1.3,
O=C(Nc1cc(F)ccc1F)c1ccc2c(=O)n3c(nc2c1)CCC3,-14.7,
COc1ccc(S(=O)(=O)NC(C)C)cc1C(=O)NC1CCCCC1,7.46,
O=S(=O)(NCC1CC1)c1ccc(F)c(Cl)c1,8.32,
COc1ccc(C)cc1N(C)C(=O)c1c(C)oc2ncnc(N3CCOCC3)c12,24.5,
CC(OC(=O)c1ccc2ccccc2n1)C(=O)c1ccccc1 (stereo not given),-20.7,
CC1CN(C(=O)CCC(=O)NCCCN2CCC(Cc3ccccc3)CC2)c2cc(Cl)ccc2O1 (stereo not given),,20.6 µM (active)
O=C(CSc1nncn1-c1cccnc1)N1CCOCC1,18.2,
O=[N+]([O-])c1ccc(C=NN=Cc2ccc([N+](=O)[O-])cc2)cc1,-3.28,
CCn1ccnc1CN(C)Cc1nc(-c2ccc3c(c2)OCO3)no1,-11.6,
CS(=O)(=O)N(Cc1nc2sc3c(c2c(=O)[nH]1)CCCC3)C1CCCCC1,,20.6 µM (active)
